Results: PubChem BioAssay (NCI)
This is part of a sample that, as a whole, favours compounds with a hit. Of some 83,000 tested, about 20% had one in any assay.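 Percent growth is the endpoint: 0 to 100 indicates growth inhibition (40 means 60% inhibition), 0 means no net growth, and negative values indicate cell death.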 Calls of active or inactive are those of the source. How the source made its calls: active means growth percent below 10; inactive means the rest.

Columns and labels:
Assay in all cases: NCI-60 one-dose screen, 48 h (100 = growth as untreated, 0 = no growth, -100 = all killed)
[1] = test system: HCT-15 colon; details: 10 µM unless noted
[2] = test system: HT29 colon; details: 10 µM unless noted
[3] = test system: SNB-75 CNS; details: 10 µM unless noted
[4] = test system: SNB-19 CNS; details: 10 µM unless noted
[5] = test system: U251 CNS; details: 10 µM unless noted
[6] = test system: PC-3 prostate; details: 10 µM unless noted
[7] = test system: SK-MEL-5 melanoma; details: 10 µM unless noted
[8] = test system: UACC-62 melanoma; details: 10 µM unless noted
[9] = test system: LOX IMVI melanoma; details: 10 µM unless noted
[10] = test system: SK-MEL-28 melanoma; details: 10 µM unless noted
[11] = test system: EKVX NSCLC; details: 10 µM
[12] = test system: SN12C renal; details: 10 µM unless noted
[13] = test system: UO-31 renal; details: 10 µM unless noted
[14] = test system: TK-10 renal; details: 10 µM unless noted
[15] = test system: ACHN renal; details: 10 µM unless noted
[16] = test system: CAKI-1 renal; details: 10 µM unless noted
[17] = test system: A498 renal; details: 10 µM unless noted
[18] = test system: CCRF-CEM leukemia; details: 10 µM
[19] = test system: MOLT-4 leukemia; details: 10 µM unless noted
[20] = test system: SK-MEL-2 melanoma; details: 10 µM unless noted

Measured: growth

COc1ccc(C(=O)NCCNc2nccc(-c3c(-c4ccc(F)cc4)nc4sccn34)n2)cc1
inactive: [1] 36.6% | [2] 14.6% | [3] 50.9% | [4] 61.9% | [5] 55.4% | [6] 49.5% | [7] 38.1% | [8] 47.4% | [9] 43.3% | [10] 76.7% | [11] 66.8% | [12] 70% | [13] 34.3% | [14] 29.1% | [15] 29.2% | [16] 43.6% | [17] 56.1% | [18] 48.1% | [19] 59.8%

O=C(Nc1ccc(-n2cc(-c3ccncc3)c(-c3ccc(Cl)c(O)c3)n2)cc1)c1ccc(Cl)c(C(F)(F)F)c1
inactive: [4] 32.5% | [11] 35.2% | [12] 66.6% | [17] 71.8%
active: [1] -28% | [2] -86.3% | [3] -48.6% | [5] -49.1% | [6] -19.9% | [7] -97.5% | [8] -3.14% | [9] -5.19% | [10] -38.3% | [13] -37.3% | [14] -19.8% | [15] -24.3% | [16] -33.5% | [18] 3.34% | [19] -1.8%

CC(C)(C)c1ccc(OCCOC(=O)CBr)cc1
inactive: [1] 97.9% | [2] 104% | [3] 84.6% | [4] 104% | [5] 103% | [6] 110% | [7] 97% | [8] 93.6% | [9] 97.8% | [10] 107% | [11] 126% | [12] 116% | [13] 92.9% | [14] 109% | [15] 85.9% | [16] 107% | [17] 107% | [18] 56.2% | [19] 63%

N#Cc1ccc(NC2c3ccccc3CC2O)cc1 (stereo not given)
inactive: [1] 101% | [2] 110% | [3] 91.5% | [4] 109% | [5] 113% | [6] 98.8% | [7] 102% | [8] 99.1% | [10] 109% | [20] 103% | [11] 114% | [12] 107% | [13] 83.1% | [14] 119% | [15] 104% | [16] 106% | [17] 115% | [18] 94.6% | [19] 91.5%

N#Cc1ccc(OCc2nc(N)nc(N)c2-c2ccc(Cl)c(Cl)c2)cc1
inactive: [1] 20.9% | [2] 10.8% | [3] 65.6% | [4] 38.2% | [5] 20.5% | [6] 18.9% | [7] 23.4% | [8] 12.2% | [9] 11.1% | [10] 54.4% | [20] 29.8% | [13] 40.4% | [14] 40.9% | [15] 19.4% | [16] 13.9% | [17] 38.5% | [18] 18.5% | [19] 22.9%

Cc1[nH]n(C(=S)Nc2nc3cc(Cl)c(F)cc3s2)c(=O)c1N=Nc1ccc(F)c(Cl)c1
inactive: [1] 101% | [2] 112% | [3] 86% | [4] 89.7% | [5] 95.9% | [6] 98.1% | [7] 93.1% | [8] 92.8% | [9] 99% | [10] 106% | [11] 80.1% | [12] 100% | [13] 93% | [14] 129% | [15] 104% | [18] 19.3%
active: [19] -16.5%

CC(=O)N1CCN(CCNC(=O)n2cc(-c3ccncc3)c(-c3ccc(O)c(Cl)c3)n2)CC1
inactive: [1] 118% | [2] 103% | [3] 81.4% | [4] 120% | [5] 110% | [6] 171% | [7] 107% | [8] 91.3% | [9] 109% | [10] 85.5% | [11] 133% | [12] 102% | [13] 131% | [14] 87.2% | [15] 105% | [16] 136% | [17] 118% | [18] 95.8% | [19] 85.8%

COC(=O)C(Cc1cnc[nH]1)N1CC(=O)N2[C@@H](c3ccccc3)SC[C@H]2C1=O (stereo not given in full)
inactive: [1] 107% | [2] 104% | [3] 120% | [4] 106% | [5] 95.2% | [6] 97.4% | [7] 131% | [8] 106% | [9] 97.7% | [10] 117% | [11] 101% | [12] 107% | [13] 88.4% | [15] 106% | [16] 94.1% | [17] 95.9% | [18] 99.6% | [19] 99.7%

O=C(Nc1ccc(-n2cc(-c3ccncc3)c(-c3ccc(Cl)c(O)c3)n2)cc1)Nc1cc(C(F)(F)F)cc(C(F)(F)F)c1
inactive: [1] 15.6% | [4] 27.1% | [5] 15.8% | [9] 19.8% | [10] 16.1% | [11] 15.9% | [12] 30.1% | [13] 35.3% | [15] 12% | [17] 17.7%
active: [2] 0.312% | [3] -0.49% | [6] 4.61% | [7] -24.4% | [8] 5.53% | [16] 8.54% | [18] 2.13% | [19] 9.3%

C=C(C)C(C(=O)OCC)(C(=O)OCC)C(C)C
inactive: [1] 102% | [2] 116% | [3] 86.5% | [4] 99.9% | [5] 102% | [6] 108% | [7] 98.3% | [8] 103% | [9] 102% | [10] 97% | [20] 121% | [13] 100% | [14] 113% | [15] 104% | [16] 105% | [17] 110% | [18] 98.2% | [19] 114%

CCCCN(CCCC)CC(O)CN(CC)CC (stereo not given)
inactive: [1] 104% | [2] 88% | [3] 87.3% | [4] 105% | [5] 102% | [6] 97.7% | [7] 96.2% | [8] 105% | [10] 109% | [20] 91.5% | [11] 107% | [12] 96.4% | [13] 72.8% | [14] 92.7% | [15] 102% | [16] 93.8% | [17] 111% | [18] 104% | [19] 96%

COC(=O)CC(=O)C(=O)OC
inactive: [1] 103% | [2] 106% | [3] 92.2% | [4] 107% | [5] 102% | [6] 99.8% | [7] 101% | [8] 108% | [9] 55.1% | [10] 111% | [12] 107% | [13] 91.4% | [15] 100% | [16] 133% | [19] 97.9%

COc1cc(-c2nn(-c3ccc(NC(=O)Nc4ccc(Cl)c(Cl)c4)cc3)cc2-c2ccncc2)ccc1Cl
active: [14] -12.6% | [19] 9.31%
inactive: [1] 28.9% | [2] 18.1% | [3] 25% | [4] 36.9% | [5] 24.3% | [6] 16.9% | [7] 48% | [8] 32.8% | [9] 20.1% | [10] 41.5% | [11] 33.6% | [12] 43.4% | [13] 33.4% | [15] 20.9% | [16] 30.2% | [17] 38.7% | [18] 11.7%

CC1(C)N=C(N)N=C(N)N1c1cccc(CCCCOc2ccccc2)c1
inactive: [1] 58.5% | [2] 11.3% | [3] 60.8% | [4] 32.4% | [5] 11.4% | [7] 17.9% | [8] 20.8% | [9] 15.9% | [10] 39.3% | [20] 70.7% | [13] 84.2% | [14] 24% | [15] 35.1% | [16] 67.7% | [17] 49.7% | [18] 13.2% | [19] 14.1%
active: [6] -6.9%

O=C(CN1CCN(c2cccc(Cl)c2)CC1)N1CCN(c2nnc(-c3ccc(Cl)cc3)c(-c3ccc(Cl)cc3)n2)CC1
inactive: [1] 52.9% | [2] 59.3% | [3] 97.6% | [4] 77.6% | [5] 71.7% | [6] 25.4% | [7] 61.6% | [8] 71.4% | [9] 71.5% | [10] 93.8% | [11] 59% | [12] 75.7% | [14] 90.2% | [15] 65.3% | [16] 105% | [17] 63.1% | [18] 48.7% | [19] 36.4%

COC(c1ccccc1)C(Br)C(=O)c1ccccc1 (stereo not given)
inactive: [1] 90.7% | [2] 106% | [3] 86.5% | [4] 96.3% | [5] 95.1% | [6] 91.3% | [7] 94.1% | [8] 84.9% | [10] 102% | [20] 95.7% | [11] 103% | [12] 94.3% | [13] 75.8% | [14] 91.5% | [15] 94.6% | [16] 85% | [17] 98.6% | [18] 69.9% | [19] 98%

CCCCn1c(Cc2ccc(OC)cc2)nc2cc(OC)c(OC)cc2c1=O
inactive: [1] 93.4% | [2] 101% | [3] 87.5% | [4] 84.7% | [5] 87.8% | [6] 91.8% | [7] 36.6% | [8] 59.6% | [9] 90.2% | [10] 90.6% | [11] 44.8% | [12] 88.6% | [13] 74.7% | [14] 67.2% | [15] 80.9% | [17] 62% | [18] 53.1% | [19] 49.1%
